High-throughput results: PubChem BioAssay, Broad Institute
Only some compounds are listed: those with a hit (about 2.5% of all), similar ones and a draw of the others.
Ecoli rRNA inh – selective bacterial rRNA inhibition in E. coli; E. coli WT GFP vs humanized-ribosome RFP mutants, fluorescence, 24 h; hits give low values; DMSO median 0, no signal -100; GFP signal change (wild-type ribosome), % (test concentration not listed); 350,000 tested, 1.6% active; AID 720706;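 active means significant combined selectivity score with lowered wild-type GFP, culture density cut under 30%, mutant RFP and density less affected; inactive means any of these conditions unmet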
MLL AF4-AF9 inh – MLL-AF4/AF9 protein interaction inhibition. P42568. AlphaScreen, biotin-AF4 peptide binding to FLAG-AF9. inhibition, % at 10 µM. 350,000 tested, 0.47% active;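 active means every replicate reaching a set inhibition limit, whatever the replicate mean, cut at about 25% in these data; inconclusive means mean inhibition reaches that limit but some replicates miss it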;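 further: 0% = plate neutral control median and 100% = total signal loss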
Casp6 inh – blocks human caspase-6 cleavage activity; P55212; purified caspase-6, Z-VEID-R110 cleavage fluorescence; inhibition, % at 12.5 µM; AID 686996; 350,000 tested, 0.53% active;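 active means mean inhibition across replicates at least about 35%, with every replicate also reaching that limit, limit read from the data; inconclusive means only one of the two criteria met; inactive means neither criterion met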;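 further: 0% = median of neutral control wells and 100% = no fluorescence left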
Target sequence (P55212 24-179 limits assumed): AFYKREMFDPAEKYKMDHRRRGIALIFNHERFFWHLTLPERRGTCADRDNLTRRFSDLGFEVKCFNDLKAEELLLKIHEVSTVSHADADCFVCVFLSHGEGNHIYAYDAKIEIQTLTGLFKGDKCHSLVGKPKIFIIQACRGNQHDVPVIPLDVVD
Target sequence (P55212 194-293 limits assumed): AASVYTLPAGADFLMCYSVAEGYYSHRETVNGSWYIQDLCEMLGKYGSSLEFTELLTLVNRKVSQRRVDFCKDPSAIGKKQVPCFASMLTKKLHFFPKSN
NSD2 inh – NSD2 (human) methyltransferase inhibition | NSD2 peptide methylation, AlphaScreen, 120 min | O96028 | inhibition, % at 12.5 µM | 310,000 tested, 0.54% active; in the data active means inhibition above about 50%
RAD52 inh – blocks human RAD52 DNA annealing. recombinant RAD52 DNA annealing, FRET fluorescence. inhibition, % at 18.7 µM. 360,000 tested, 0.46% active. AID 651710;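 active means every replicate showing at least 50% inhibition; inconclusive means mean inhibition at least 50% but not in every replicate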
* marks the source's active call; other numbers are inactive results; i = inactive; ? = inconclusive; . = no result given; ! = a repeat was not active.

SMILES	Ecoli rRNA inh	MLL AF4-AF9 inh	Casp6 inh	NSD2 inh	RAD52 inh
COc1ccc(S(=O)(=O)N2CCOC2CNC(=O)C(=O)NCCc2c[nH]c3ccccc23)cc1C (centres undefined)	-15*	8	-1	.	-14
CCN(CC)CCOc1ccc(Br)cc1	.	.	.	7	.
Cc1cccc(-c2ccc(C3[C@H]4CNC[C@@H]3N4C(=O)Nc3ccccc3Cl)cc2)c1 (some centres undefined)	4	.	.	.	.
C[C@H]1CN([C@@H](C)CO)S(=O)(=O)c2ccc(-c3ccncc3)cc2O[C@H]1CN(C)C(=O)c1ccc2c(c1)OCO2	-5	2	1	.	14
Clc1ccc(SCc2cn3ccccc3n2)cc1	-28*	-6	2	0	3
CC1([N+](=O)[O-])COC(c2cccc3ccccc23)OC1 (centres undefined)	-22*	-1	-4	-7	-12
O=C(C1CCCC1)N1CC2(C1)[C@H](c1ccccc1)[C@@H](CO)N2Cc1cncnc1	2	1	.	.	-2
COc1cc(C(F)(F)F)c(C(=O)N(C)Cc2ccc(Cl)c(Cl)c2)cn1	-22*	-2	0	-3	-3
COc1ccc(C(=O)C2CCN(C(=S)NCCc3ccc(OC)c(OC)c3)CC2)cc1	-25*	2	2	-2	-18
Fc1cccc(Nc2ncnc3[nH]ncc23)c1	9	-3	-3	1	-2
Cc1cc2oc(=O)cc(CN3CCC(C)CC3)c2cc1C	-5	1	-2	22	-28
COc1cc(NC(=O)c2ccc(Cl)cc2)c(OC)cc1NC(=O)CN1CCOCC1	.	.	.	7	.
Nc1nc(SCc2ccc(Cl)c(Cl)c2)n[nH]1	-37*	-4	10	0	-6
COc1cc(/C=C(/C#N)C(=O)Nc2ccccc2)ccc1OCc1ccc(C(=O)O)cc1	0	-7	37*	1	-53
CCCn1cnc2cc(NCc3cccc(OC)c3O)ccc21	.	.	.	5	.
CCc1cc2c(N3CCN(C(=O)c4ccco4)CC3)ncnc2s1	-30*	0	8	-3	-9
COC(=O)C[C@@H]1CC[C@H]2[C@@H](COc3ccc(NC(=O)C4CCOCC4)cc3C(=O)N2C)O1	2	1	0	.	2
COc1ccc(O)c(C(=O)c2cnn(-c3ccccc3)c2)c1	-27*	4	.	3	-17
CCC(=O)N1CC2(C1)CN(Cc1cccc(OC)c1)[C@@H](CO)c1[nH]c3cc(OC)ccc3c12	-1	-1	2	.	-45
COc1ccc(C(c2c(C)n(C)n(-c3ccccc3)c2=O)c2c(C)n(C)n(-c3ccccc3)c2=O)cc1OC	-3	-4	2	-1	-4
Cc1cccc(-c2ccc([C@@H]3[C@@H](CO)N4C(=O)CN(C(=O)c5cnccn5)C[C@H]34)cc2)c1	-2	.	.	.	.
CN(C)CC(=O)N1CCCCN2[C@H](C1)[C@H](c1ccc(/C=C/c3ccccc3)cc1)[C@@H]2CO	4	-5	3	.	48
CCCCN(CC)CCCNC(=S)Nc1ccc2nc(N3CCN(CC)CC3)cc(C)c2c1	3	5	-80	.	90*
CN1CCCN(c2ccc([N+](=O)[O-])cc2)CC1	6	28*	-3	.	-1
COc1ccccc1/C=C/C(=O)NC(=S)NCC1CCCO1 (centres undefined)	-25*	7	.	1	-16
SMILES	Ecoli rRNA inh	MLL AF4-AF9 inh	Casp6 inh	NSD2 inh	RAD52 inh
CCc1nc2ccccc2n1CCc1ccccc1	-24*	2	-3	-1	-14
Cc1cccc(NC(=S)NC2CC3C=CC2C3)c1 (centres undefined)	-21*	-2	4	-2	-14
Cc1ccc2c(c1)c1c(n2CC(O)CNC(CO)(CO)CO)CCCC1 (centres undefined)	6	?	-4	.	-16
O=C(CCc1nc2sc3c(c2c(=O)[nH]1)CCCC3)NCCc1ccccc1	1	-3	2	2	-31
C/C(=N\NC(=O)c1cccc(Cl)c1)c1cccc(NC(=O)c2ccco2)c1	.	.	.	-1	.
NC(=O)c1ccc2c(=O)n3c(-c4cc(Cl)c(N)c(Cl)c4)csc3nc2c1	16	-5	-2	.	9
O=C(c1ccncc1)N1CC(=O)N2[C@H](CO)[C@H](c3ccc(/C=C/c4ccccc4)cc3)[C@@H]2C1	4	5	0	.	-20
CO[C@H]1CN(C)C(=O)c2cc(NC(=O)c3cc(C)on3)ccc2OC[C@H](C)NC[C@H]1C	1	-1	.	.	-3
O=C(CCN1CCN(c2ccccc2)CC1)N/N=C/c1ccc(O)c(O)c1O	-3	-2	65*	21	-24
COc1cccc(C2C(C(=O)c3cc4cccc(OC)c4o3)=C(O)C(=O)N2c2cc(C)on2)c1OC (centres undefined)	.	.	.	2	.
O=C(Nc1ccccc1C(=O)N1CCCC1)c1ccccc1	9	-7	1	.	2
Cc1cnc(C)c(N2CCN(Cc3nc(-c4ccc(C)o4)oc3C)CC2)n1	10	5	1	2	-21
CCOC(=O)C1CCN(C(=O)c2cc3c(=O)n4cccc(C)c4nc3s2)CC1	-19*	-1	3	-18	-6
S=C(NCCc1ccccc1)N1CCc2ccccc2C1	-22*	1	8	-6	-12
COc1ccccc1-c1ccc(SCc2ccccc2)nn1	-33*	-2	0	-2	-6
CC(=O)Nc1ccc(S(=O)(=O)N2CCN(CC3CC4C=CC3C4)CC2)cc1 (centres undefined)	-22*	1	4	5	-16
COc1ccc(CN(C)C[C@H]2Oc3ccc(NC(=O)Nc4c(C)noc4C)cc3C(=O)N([C@H](C)CO)C[C@H]2C)cc1	-3	-5	0	.	22
Cn1cnc(C(=O)NCc2ccccc2)c1C(=O)NCc1ccccc1	-32*	0	2	.	-10
